Molecules are shown by their SMILES. Non-standard residues stand in square brackets, D forms with d. Residues, ends and D or L forms follow the SMILES beside them. *: point of attachment. Nva = CCC[C@H](N)C(=O)O; Cbz = O=C(OCc1ccccc1)*

The nature of this experiment: qHTS profiling of the MIPE4 collection as inhibitors of Plasmodium falciparum (3D7) proliferation (AID 743344).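 Further: scaled between DMSO vehicle wells and 0.29 µM artemisinin as full inhibition.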 As to conditions: P. falciparum 3D7 in erythrocytes, SYBR Green DNA fluorescence, 72 h; at 28.5 µM unless noted. Put shortly:
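Erythrocytes infected with P. falciparum (0.3% parasitemia, 2.5% hematocrit) incubated with compounds 72 h at 37 C, 5% CO2. Lysis with saponin/Triton buffer containing SYBR Green I, overnight at room temperature in the dark; DNA fluorescence (485/535 nm) normalised to 0.29 uM artemisinin and DMSO.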
Background: qHTS replaces the single test concentration by a dilution series.
Turning to `Cc1cnc(NC(=O)Nc2cc(Br)c(C)cc2OC[C@@H]2CNCCO2)cn1`, the parasite growth, % of DMSO control was 5.93%.
`N#CC(=Cc1ccc(O)c(O)c1)C(=O)NCc1ccccc1`: the parasite growth, % of DMSO control is 42.9%.
The compound `CS[C@H]1SC[C@@H]2C(=O)N(C)[C@H](C(C)C)C(=O)OC[C@H](NC(=O)c3cnc4ccccc4n3)C(=O)N[C@H](C)C(=O)N(C)[C@@H]1C(=O)N(C)[C@H](C(C)C)C(=O)OC[C@H](NC(=O)c1cnc3ccccc3n1)C(=O)N[C@H](C)C(=O)N2C` showed a parasite growth, % of DMSO control of 7.68%.
In the case of `C=CC(=O)N1CCc2ccc(-n3c(=O)ccc4cnc5ccc(-c6cnn(C)c6)cc5c43)cc21`, the parasite growth, % of DMSO control is 5.53%.
`CC(C=CC=C(C)C=CC1=C(C)CCCC1(C)C)=CC=CC=C(C)C=CC=C(C)C=CC1=C(C)CCCC1(C)C` gave a parasite growth, % of DMSO control of 11.9%.
For the compound `CCC[C@@H](C=O)NC(=O)[C@H](CC(C)C)NC(=O)[C@H](CC(C)C)NC(=O)OCc1ccccc1` (Cbz-Leu-Leu-[Nva]-aldehyde), the parasite growth, % of DMSO control came out at 4.86%.
Turning to `C=CCNc1c(O)cc2c(O)c1C[C@@H](C)C[C@H](OC)[C@@H](O)[C@@H](C)C=C(C)[C@H](OC(N)=O)[C@@H](OC)C=CC=C(C)C(=O)N2`, the parasite growth, % of DMSO control was found to be 4.69%.
